8 compounds from PubChem BioAssay (NCI) can be followed below.

This is part of a sample that, as a whole, favours compounds with a hit. Of some 83,000 tested, about 20% had one in any assay.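 The test compound was applied at a single concentration to cells in 96-well plates for 48 hours, and percent growth was recorded.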 Values without a mark were called inactive. The source made the active and inactive calls. Rule for the calls: active = growth percent below 10; inactive = the rest.

Common to all, as to experiment: NCI-60 one-dose screen, 48 h (100 = growth as untreated, 0 = no growth, -100 = all killed)
Common to all, as to conditions: 10 µM unless noted

Experiment [1] deals with NCI-H23 lung.
The subject of experiment [2] is NCI-H226 lung.
Experiment [3] deals with NCI-H322M lung.
The subject of experiment [4] is HOP-62 NSCLC.
Experiment [5] deals with NCI-H460 lung.
For experiment [6], the system named is NCI-H522 lung.
For experiment [7], the system named is A549/ATCC NSCLC.
The subject of experiment [8] is 786-0 renal.
Experiment [9] relates to MALME-3M melanoma.
Experiment [10] has as its system MDA-MB-231 breast.
Experiment [11] relates to RXF 393 renal.
The test system of experiment [12] is SF-268 CNS.
Experiment [13] deals with SF-295 CNS.
In experiment [14] the test system is SF-539 CNS.
Experiment [15] relates to UACC-257 melanoma.
Experiment [16] deals with M14 melanoma.
For experiment [17], the system named is HCT-15 colon.
The subject of experiment [18] is COLO 205 colon.
Experiment [19] relates to DU-145 prostate.
Experiment [20] deals with K-562 leukemia.

As to `NC(N)=NC(N)=NCCCc1ccccc1`, the growth is 50.2% [100 µM] in experiment [1]; 63.4% [100 µM] in experiment [2]; 84.6% [100 µM] in experiment [3]; 65.1% [100 µM] in experiment [4]; 81.6% [100 µM] in experiment [5]; 47.2% [100 µM] in [6]. Further, the growth was 62.3% [100 µM] in experiment [7]; 56.2% [100 µM] in [8]; 63.9% [100 µM] in experiment [9]; 69% [100 µM] in experiment [10]; 72.4% [100 µM] in experiment [11]; 59.5% [100 µM] in [12]. Moreover, the growth was 49.4% [100 µM] in experiment [13]; 66.5% [100 µM] in [14]; 62.8% [100 µM] in [15]; 76.6% [100 µM] in [16]; 80.3% [100 µM] in experiment [17].
For `C=CCCCCCCCCC(=O)[O][Sn]([CH2]CCC)([CH2]CCC)[CH2]CCC`, the growth in experiment [1] was -86.2% (active); in [2], -52.7% (active); in [3], -88.7% (active); in experiment [4], -94.7% (active); in experiment [5], -83.3% (active); in experiment [6] it was -53% (active). The growth is -96% (active) in experiment [8]; -86% (active) in [18]; -95.2% (active) in experiment [19]; -16.8% (active) in [20]; -79.8% (active) in experiment [9]; -81.7% (active) in [10]. Further, the growth is -97.3% (active) in experiment [11]; -97.3% (active) in [12]; -85.4% (active) in experiment [13]; -84.1% (active) in experiment [14]; -91.1% (active) in experiment [16]; -73.3% (active) in experiment [17].
On to `CCN(CC)c1ccc(CN(CC(=O)c2ccc(Cl)c(Cl)c2)Cc2ccccc2)cc1`, for which the growth in experiment [1] is 97.6%; in experiment [2] it was 90.9%; in experiment [3] it was 110%; in [4], 96.9%; in experiment [5] it was 101%; in experiment [6], 106%. The growth in [7] was 107%; in experiment [18], 104%; in experiment [19], 104%; in experiment [20], 103%; in experiment [9], 108%; in experiment [10], 99.9%. In addition, the growth in experiment [11] was 89.9%; in [12] it was 102%; in experiment [13] it was 107%; in [14], 108%; in experiment [15] it was 112%; in experiment [16] it was 103%. Moreover, the growth in [17] was 99.8%.
Take `CC[N+](CC)(CCOCCOCC[N+](CC)(CC)Cc1ccc([N+](=O)[O-])cc1)Cc1ccc([N+](=O)[O-])cc1`: the growth is 99.2% in experiment [1]; 91.7% in [2]; 117% in experiment [3]; 76.4% in experiment [4]; 96.8% in experiment [5]; 93.4% in experiment [6]. Besides, the growth in [8] is 109%; in experiment [18] it was 106%; in experiment [19] it was 119%; in experiment [20], 98%; in experiment [9] it was 105%; in experiment [10], 91.3%. Also, the growth in experiment [11] was 110%; in experiment [12], 98.6%; in [13], 103%; in [14], 105%; in experiment [15], 90.9%; in experiment [16], 101%. In [17], the growth was 105%.
As to `O=NC1CC=CCC1c1ccccc1` (stereo not given), the growth is 106% in experiment [1]; 105% in [2]; 118% in [3]; 98.7% in [4]; 112% in experiment [5]; 109% in [6]. Also, the growth in [8] is 106%; in experiment [18], 117%; in experiment [19] it was 124%; in experiment [20], 105%; in experiment [9], 114%; in experiment [10], 101%. The growth in [11] was 116%; in experiment [12], 104%; in [13] it was 122%; in experiment [14], 98.5%; in experiment [15], 105%; in experiment [16] it was 105%. For the same compound, the growth in [17] is 104%.
Take `COc1ccc2c(c1)nc(N)c1c3ccccc3cn21`: the growth is 79.1% in experiment [1]; 95.3% in experiment [2]; 88.1% in experiment [3]; 85.6% in experiment [4]; 72.4% in experiment [5]; 58.1% in experiment [6]. Also, the growth in [7] is 75.9%; in [8], 92.7%; in experiment [9], 65.2%; in [10] it was 85.5%; in experiment [11], 77.1%; in experiment [12] it was 81%. In addition, the growth in experiment [13] is 79.5%; in experiment [14] it was 94.3%; in experiment [15], 85.9%; in experiment [16], 63.1%; in experiment [17], 56.4%.
Turning to `Cn1cc(-c2nc(-c3c[nH]c4ncc(F)cc34)cs2)c2cccnc21`, the growth in [1] was 92.1%; in experiment [2], 98.8%; in experiment [3], 107%; in experiment [4] it was 108%; in experiment [5], 96.3%; in experiment [6], 140%. The growth in experiment [7] was 107%; in experiment [8] it was 94.4%; in experiment [9] it was 101%; in experiment [10] it was 68.8%; in experiment [11], 98.3%; in experiment [12], 116%. For the same compound, the growth is 107% in experiment [13]; 113% in [14]; 119% in experiment [15]; 86.6% in experiment [16]; 97.1% in experiment [17].
As to `Clc1ccc2c(Nc3ccc4oc(NCCN5CCCC5)nc4c3)ccnc2c1`, the growth in [1] is 88.7%; in experiment [2], 101%; in experiment [3] it was 90.1%; in experiment [4], 109%; in experiment [5] it was 96.4%; in experiment [6] it was 98.5%. In addition, the growth in [7] is 92.9%; in experiment [18] it was 84.4%; in experiment [19], 71.1%; in [20], 20.8%; in experiment [9], 105%; in [10], 37.3%. Moreover, the growth was 81.8% in [11]; 72.5% in experiment [12]; 106% in experiment [13]; 47.6% in [14]; 108% in experiment [15]; 50.7% in experiment [16]. For the same compound, in [17], the growth was 49.3%.
